# Laboratory results as given in PubChem BioAssay (NCI).
# The panel holds about 83,000 compounds, 20% with a hit somewhere; the sample as a whole holds those more often.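 Plates (96-well) were seeded with cells, treated with compound at one concentration, and incubated for 48 hours before percent growth was determined.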 Unmarked numbers belong to inactive results. Active and inactive are the calls of the source. The calls were made as follows: active = growth percent below 10; inactive = the rest.
# Legend:
# Assay in all cases: NCI-60 one-dose screen, 48 h (100 = growth as untreated, 0 = no growth, -100 = all killed)
# Conditions in all cases: 10 µM unless noted
# T-47D breast = system: T-47D breast
# BT-549 breast = system: BT-549 breast
# MDA-MB-435 melanoma = system: MDA-MB-435 melanoma
# SW-620 colon = system: SW-620 colon
# MCF7 breast = system: MCF7 breast
# HCT-116 colon = system: HCT-116 colon
# HCC-2998 colon = system: HCC-2998 colon
# KM12 colon = system: KM12 colon
Compound,growth (T-47D breast),growth (BT-549 breast),growth (MDA-MB-435 melanoma),growth (SW-620 colon),growth (MCF7 breast),growth (HCT-116 colon),growth (HCC-2998 colon),growth (KM12 colon)
CN1CCN(C(=O)OCc2nc3c(N4CCOCC4)nc(-c4ccccc4)nc3n2C)CC1,-40.7% (active),-71.1% (active),-84.1% (active),-46.4% (active),-64.3% (active),-71.6% (active),-75.4% (active),-61.6% (active)
COc1cc2nc(-c3ccc(C#N)cc3)[nH]c(=O)c2cc1OC,112%,293%,103%,110%,100%,94.3%,83.1%,111%
O=C(Nc1ccc(Nc2ncccn2)cc1)NC1C=c2ccccc2=CC1 (stereo not drawn),100%,102%,113%,106%,97.9%,111%,106%,108%
C[C@H]1[C@H](C)CC[C@]2(CO)CC[C@]3(C)C(=CC[C@@H]4[C@@]5(C)CCCNC(C)(C)[C@@H]5CC[C@]43C)[C@H]12,1.1% (active),-66% (active),-73.9% (active),-69.6% (active),-29.4% (active),-94.7% (active),-38.7% (active),0.124% (active)
NS(=O)(=O)c1cccc(NC(=O)C(=O)C2C(=O)Nc3ccccc32)c1 (stereo not drawn),112%,109%,96.8%,94.5%,109%,93.3%,104%,103%
O=C(O)c1cn(C2CC2)c2cc(N3CCN(C(=O)C[n+]4cccc5ccccc54)CC3)c(F)cc2c1=O,74%,75.8%,59.5%,-17.2% (active),45.2%,23.7%,106%,92.3%
COC(=O)C1NC(=S)N(c2ccc(Cl)cc2)C1/C=C/c1ccccc1 (stereo not drawn),88.2%,93.8%,85.5%,108%,101%,95.6%,93.2%,96%
O=C(N/N=C/c1ccncc1)c1ccccc1Nc1cccc(C(F)(F)F)c1,58.2%,69.3%,112%,95.7%,104%,69.2%,77.8%,77.8%
COc1cccc(CNCCN2C(=O)c3ccc4c5c(ccc(c35)C2=O)C(=O)N(CCNCc2cccc(OC)c2)C4=O)c1,97.4%,96.1%,118%,-33% (active),9.83% (active),-41.6% (active),97.8%,82.4%
COc1cnccc1-c1nc2ccc3[nH]ncc3c2c2c1CCCC2,68.4%,43.3%,13.2%,28.1%,43.5%,23.8%,58.4%,21.4%
O=C(Nc1nc(-c2ccccc2Cl)cs1)c1cc(-c2ccccc2)nc2ccc(Cl)cc12,74.1%,11.8%,8.05% (active),29.4%,25.8%,4.98% (active),95.5%,84.2%
CC1CCN(C(=O)OCc2nc3nc(Cl)nc(N4CCOCC4)c3[nH]2)CC1,-61.6% (active),-66% (active),-76.5% (active),-55.6% (active),-18.9% (active),-74.1% (active),2.05% (active),9.43% (active)
CCCCCCNC(=O)Oc1ccc(/C(=C(/CC)Cc2ccccc2)c2ccc(OCCN(CC)CC)cc2)cc1,56.1%,95.2%,60.9%,23.1%,10.1%,27.2%,59.5%,51.6%
CCN(CC)CCCCCCNc1cc(OC)cc2cccnc12,92.5%,83.9%,17.8%,-64.5% (active),20%,-54.4% (active),84.1%,76%
Cc1cccc(Oc2ccc(Nc3ncnc4ccc(NC(=O)CNCCO)cc34)cc2Cl)c1,35.7%,73.4%,55.7%,77.9%,47.1%,37.2%,66.8%,76.8%
COc1cc(C2CC(c3cccc(Nc4ccncc4)c3)=NN2c2ccccc2)cc(OC)c1OC (stereo not drawn),82.3%,59.4%,-72.9% (active),-25.9% (active),13.7%,32%,20.2%,7.46% (active)

Compound,growth (T-47D breast),growth (BT-549 breast),growth (MDA-MB-435 melanoma),growth (SW-620 colon),growth (MCF7 breast),growth (HCT-116 colon),growth (HCC-2998 colon),growth (KM12 colon)
O=C(Nc1ccc2ncnc(Nc3ccc(Oc4cccc(F)c4)c(Cl)c3)c2c1)c1ccc(CN2CCOCC2)cc1,-9.3% (active),19.9%,22%,38.7%,10.5%,13.7%,69%,24.6%
CC(Oc1ccc(C(=O)NS(=O)(=O)C(C)(C)C)cc1C(F)(F)F)c1ccc(Oc2ccccc2)cn1 (stereo not drawn),60.5%,67.2%,-4.12% (active),58.4%,38.9%,60.1%,86.9%,52.7%
COc1ccc(-n2cc(-c3cc(OC)c(OC)c(OC)c3)n(C(C)=O)c2=O)cc1,77.2%,100%,84.3%,98.1%,71.5%,94%,108%,85%
C=C1C(=O)O[C@H]2[C@H]1CC/C(COC(=O)/C=C/c1c[nH]c3ccccc13)=C\CC[C@@]1(C)O[C@@H]21,-68.3% (active),-69.6% (active),-88.5% (active),-74.7% (active),-40.1% (active),-83.8% (active),-88.1% (active),-51.6% (active)
COc1ccc(/C=C/c2n[nH]c3ccc(N4CCOC4=O)cc23)cc1,17.6%,16.1%,44.4%,1.51% (active),2.37% (active),8.08% (active),31.5%,8.51% (active)
C(=N\Nc1ncc(-c2cc3cc4c(cc3o2)OCO4)s1)/c1c[nH]c2ccccc12,-3.93% (active),-56.9% (active),-31.6% (active),-33.9% (active),-0.831% (active),-1.24% (active),-3.45% (active),-29.8% (active)
COc1cc2nc(-c3ccc(C(F)(F)F)cc3)cc(OCCN3CCCC3)c2cc1OC,86.5%,70.4%,97.2%,91.2%,85.1%,67.3%,82%,93.7%
CCCCCCc1nc2nc(Cl)c(Cl)nc2[nH]1,22.7%,66.5%,61.9%,87.6%,64.4%,57.1%,61.3%,47.6%
COc1cccc(C(Cc2ccccc2)Nc2ccccc2)c1OC (stereo not drawn),80.6%,101%,105%,95.1%,102%,77%,91.2%,99.6%
COc1cccc(CCC(=O)c2cc3c(N)c(C(=O)Nc4cccc(Cl)c4C)sc3nc2C)c1,28.2%,50.6%,-54.8% (active),34%,11.3%,13%,6.58% (active),19.6%
O=C1/C(=C\c2cn(Cc3ccccc3)c3ccc(Br)cc23)c2ccccc2N1c1c(Cl)cccc1Cl,94.5%,106%,105%,108%,96.7%,94.7%,106%,104%
C#Cc1cccc(NC(=O)Nc2ccc(NC(=O)CCl)cc2)c1,-40.2% [8.25 µM] (active),-64.2% [8.25 µM] (active),21.7% [8.25 µM],-61.7% [8.25 µM] (active),14.1% [8.25 µM],-0.386% [8.25 µM] (active),82.6% [8.25 µM],-27.2% [8.25 µM] (active)
COc1cc2nc(-c3ccc(C(F)(F)F)cc3)cc(OCCCN3CCCCC3)c2cc1OC,35.3%,39.3%,-6.42% (active),30.4%,36.2%,25.5%,56%,36.6%
CCCCCCCC(=O)Nc1nc2[nH]c(CN3CCN(Cc4cccc(I)c4)CC3)c(CN3CCN(Cc4cccc(I)c4)CC3)c2c(=O)[nH]1,-62% (active),-4.02% (active),-75.8% (active),-73.7% (active),-93.6% (active),-100% (active),-94.6% (active),-80.5% (active)
COc1ccc(NC(=O)c2sc3nc(C)c(C(O)c4ccc(OC)cc4)cc3c2N)cc1 (stereo not drawn),56.8%,28.8%,-2.11% (active),33.8%,13.7%,15.3%,20.4%,20.7%
